Measurements from the supplement of paper PMC6555819.

Legend:
Assay in all cases: PBM binding z-score (relative to random genomic background probes); higher = stronger binding; sequences stand for … in GC…GCGATTGACAGCGTAGAATGAAGG
[1] = system: PPARg:RXRa DBDmut IVT, anti-RXR (DBD mutation: RXRa K156A/R161A, NR concentration 270 nM, RXRa partner concentration 90 nM)
Procedure, shortened: (§1)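 For binding z-scores, the reference was random background probes on custom Agilent 4×180K protein-binding microarrays. These arrays were incubated 1 h with ligand-free nuclear receptor dimers in PBS pH 7.4, 2% milk, 0.02% Triton X-100, 1 mM DTT, 0.2 mg/mL BSA and 0.4 mg/ml salmon testes DNA. Fluorescence was scanned after antibody detection of each partner (one per run) and regression-normalized.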

[2] = system: PPARg:RXRa IVT, anti-PPARg (NR concentration 270 nM, RXRa partner concentration 90 nM)
Procedure, shortened: as §1

[3] = system: PPARg DBDmut:RXRa IVT, anti-PPARg (DBD mutation: PPARg1 K132A/R137A, NR concentration 270 nM, RXRa partner concentration 90 nM)
Procedure, shortened: as §1

[4] = system: PPARg DBDmut IVT, anti-PPARg (DBD mutation: PPARg1 K132A/R137A, NR concentration 270 nM)
Procedure, shortened: as §1

[5] = system: PPARg homodimer (NR concentration 180 nM)
Procedure, shortened: as §1

[6] = system: PXR:RXRa (NR concentration 270 nM, RXRa partner concentration 90 nM)
Procedure, shortened: as §1

[7] = system: PXR homodimer (NR concentration 270 nM)
Procedure, shortened: as §1

[8] = system: RARa:RXR (NR concentration 270 nM, RXRa partner concentration 90 nM)
Procedure, shortened: as §1

[9] = system: RARa homodimer (NR concentration 270 nM)
Procedure, shortened: as §1

[10] = system: RARb:RXRa (NR concentration 270 nM, RXRa partner concentration 90 nM)
Procedure, shortened: as §1

[11] = system: RARb homodimer (NR concentration 270 nM)
Procedure, shortened: as §1

[12] = system: RARg:RXRa (NR concentration 270 nM, RXRa partner concentration 90 nM)
Procedure, shortened: as §1

[13] = system: RARg homodimer (NR concentration 270 nM)
Procedure, shortened: as §1

[14] = system: RXRa DBDmut IVT, anti-RXR (DBD mutation: RXRa K156A/R161A, NR concentration 90 nM)
Procedure, shortened: as §1

[15] = system: RXRa homodimer (NR concentration 180 nM)
Procedure, shortened: as §1

[16] = system: THRa:RXRa (NR concentration 90 nM, RXRa partner concentration 90 nM)
Procedure, shortened: as §1

[17] = system: THRa homodimer (NR concentration 90 nM)
Procedure, shortened: as §1

[18] = system: VDR homodimer (NR concentration 270 nM)
Procedure, shortened: as §1

Sequence	PBM binding z-score [1]	PBM binding z-score [2]	PBM binding z-score [3]	PBM binding z-score [4]	PBM binding z-score [5]	PBM binding z-score [6]	PBM binding z-score [7]	PBM binding z-score [8]	PBM binding z-score [9]	PBM binding z-score [10]	PBM binding z-score [11]	PBM binding z-score [12]	PBM binding z-score [13]	PBM binding z-score [14]	PBM binding z-score [15]	PBM binding z-score [16]	PBM binding z-score [17]	PBM binding z-score [18]
GCATATAGGTAATACAAAGTGAAAGTCCGATTGT	4.28	2.73	0.942	1.36	-0.267	-0.28	-0.0675	-0.178	0.391	-0.152	-0.658	0.129	0.264	0.278	0.0953	0.0465	-0.756	-0.321
GCTAGATGGTCAGTAAAAGGTCACACACCGGTCG	0.38	2.57	0.624	-0.0918	3.76	4.83	0.89	5.65	2.5	4.43	5.31	5.52	4.87	0.182	5.18	3.69	1.89	1.57
ACTAGCAGGCCAGGGGTCACTCAAGATTAGTCCG	0.771	3.24	0.053	0.0858	2.99	5.13	0.401	5.58	1.68	3.85	4.12	5.09	4.23	1.31	6.16	3.5	1.05	2.8
ACTTACGGGTCAACGCGGTTATAGCACGCGTATA	3.64	4.12	1.26	1.32	1.91	3.92	0.241	4.45	0.802	4.04	3.18	5.42	5.07	1.88	5.68	2.97	0.345	1.45
TGAATGAGGTTAAAGATCAGGCAACGTGGCGTCG	2.24	3.79	0.599	0.0672	0.811	1.83	0.118	2.92	-0.39	2.02	0.653	2.44	1.16	1.02	3.63	2.71	0.312	0.286
CAAGCTAGGTCACAGAGGTCAAAGTCCGTGCGTA	5.16	5.87	0.564	0.34	6.23	6.96	12.1	8.03	2.55	5.47	5.82	7.64	8.36	3.42	8.42	4.64	2.65	7.28
CTAACTAGGTCAAGAGGTCAAAGTCCGCTTCCCG	8.74	8.7	3.27	2.76	5.39	6.07	2.21	7.15	1.67	5.5	5.82	8.23	7.39	2.89	8.23	4.27	2.29	4.55
ACCAGTTGGTCAGCTGAGGTCACACACAATTCGG	1.19	2.26	0.45	-0.406	2.59	5.42	2.07	4.41	0.742	3.71	4.44	4.2	4.52	1.29	4.27	5.07	5	3.47
GCATATAGGTAATACAAGGTGGAAGTCCGATTGT	4.14	2.47	1.2	0.302	-0.138	0.192	0.041	0.731	0.593	0.0105	-0.533	0.279	0.315	0.235	0.566	2.03	-0.457	-0.109
ATATGTAGGTTTGCTGGGGTCATTCAGACTAGGC	3.16	3.12	1.39	1.41	1.83	5.71	7.95	4.72	1	2.53	3.3	3.6	2.31	2.62	4.91	4.29	3.2	5.58
GCTAGTTGGTCAGTAAAAGGTCAAACACCGGTCG	1.17	2.62	-0.0315	0.251	4.94	5.21	1.94	6.29	1.53	4.13	5.05	5.65	4.86	0.64	5.59	3.51	1.2	1.98
